C diff growth = C. difficile growth inhibition. Clostridium difficile clinical isolate growth, OD600, 24 h; hits give low values. growth activity, negative = inhibition, % at 16 µg/mL (by protocol). actives 0.25% (n = 86,000). AID 1259249;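 active = mean growth activity at or below -80% and every replicate also at or below -80%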;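 also: 0% = DMSO wells and -100% = levofloxacin 16 µg/mL wells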
* = called active by the depositor; ! = repeats disagree. This excerpt belongs to a sample that is enriched for hits.

SMILES | C diff growth
O=C(c1ccccc1F)N1CC2(C1)[C@H](c1ccccc1)[C@@H](CO)N2CC1CC1 | 0.9
COc1ccc2c3c(n(C)c2c1)[C@H](CO)N(C(=O)c1cccc(F)c1)CC31CCN(CC2CC2)CC1 | 4.3
COc1ccc2c3c(n(C)c2c1)[C@H](CO)N(Cc1ccncc1)CC31CCN(C(=O)C2CC2)CC1 | 6.4
Fc1cccc(CN2C[C@@H]3N[C@H](C2)C3c2ccc(-c3cncnc3)cc2)c1 (stereo partly specified) | -0.9
O=C(Nc1ccc(Cl)cc1)N1[C@@H]2CNC[C@H]1C2c1ccc(-c2ccccc2)cc1 (stereo partly specified) | -3.3
Cc1noc(C)c1NC(=O)Nc1ccc2c(c1)C(=O)N([C@@H](C)CO)C[C@H](C)[C@@H](CN(C)CC1CCCCC1)O2 | -6.0
COCC#Cc1ccc([C@@H]2[C@H]3CN(Cc4ccccc4F)CCCCN3[C@H]2CO)cc1 | 2.0
O=C(C[C@@H]1CC[C@H]2[C@@H](COC[C@H](O)CN2C(=O)Nc2cc(Cl)cc(Cl)c2)O1)NCC1CCCCC1 | 1.9
CCCNC(=O)N1CCC2(CC1)CN(C(=O)CN1CCOCC1)[C@@H](CO)c1[nH]c3cc(OC)ccc3c12 | 2.4
COc1ccc2c3c(n(C)c2c1)[C@H](CO)N(C(=O)CN1CCOCC1)CC31CCN(C)CC1 | 0.7
Cc1ccc(-c2ccc([C@H]3[C@@H](CO)N4C(=O)CN(C(=O)c5cccnc5)C[C@H]34)cc2)cc1 | -23.1
O=C(C[C@@H]1C[C@@H]2c3cc(NC(=O)Nc4ccccc4)ccc3O[C@@H]2[C@H](CO)O1)NCc1cccnc1 | 0.0
CCCN(C)C[C@H]1OCCCC[C@@H](C)Oc2ccc(NC(=O)Nc3ccc(C(F)(F)F)cc3)cc2C(=O)N([C@H](C)CO)C[C@H]1C | -108.3*
COc1ccc(C[C@H]2CCc3cnnn3COC[C@H](Cc3ccccc3)NC2=O)cc1 | -2.8
COc1ccc2c3c(n(C)c2c1)[C@@H](CO)N(C(C)=O)CC31CCN(Cc2cncnc2)CC1 | -26.6
CO[C@@H]1CN(C)C(=O)c2cc(NC(=O)Nc3ccc(Cl)c(Cl)c3)ccc2OC[C@@H](C)NC[C@@H]1C | -96.8*
COc1ccc(C#Cc2ccc([C@@H]3[C@H](CO)N4CCCCN(C(=O)Nc5cccc(F)c5)C[C@@H]34)cc2)cc1 | -84.8*
Fc1cccc(CN2C[C@@H]3N[C@H](C2)C3c2ccc(-c3ccccc3)cc2)c1 (stereo partly specified) | -98.9*
COc1ccccc1C#Cc1ccc([C@H]2[C@@H](CO)N3CCCCN(C(=O)C4CC4)C[C@H]23)cc1 | -11.6
C[C@@H]1CN([C@@H](C)CO)C(=O)Cc2cc(NC(=O)c3ccncc3)ccc2O[C@H]1CN(C)Cc1ccc(C(F)(F)F)cc1 | 2.4
O=S(=O)(c1cccc2cccnc12)N1CCN(Cc2ccc(OCCO)cc2)CC1 | -3.2
O=C(Nc1cccc(F)c1)N1CCCCN2[C@H](CO)[C@@H](c3ccc(C#Cc4ccccc4)cc3)[C@@H]2C1 | -3.0
COc1ccccc1NC(=O)N1C[C@@H]2N[C@H](C1)C2c1ccc(-c2cccc(C#N)c2)cc1 (stereo partly specified) | 3.2
C[C@H](CO)N1C[C@H](C)[C@H](CN(C)Cc2ccc(C(=O)Nc3ccccc3N)cc2)Oc2ccc(NC(=O)Cc3ccccc3)cc2C1=O | 5.6
Cc1ccccc1-c1ccc(C2[C@H]3CNC[C@@H]2N3C(=O)Nc2ccc(C(F)(F)F)cc2)cc1 (stereo partly specified) | -96.4*
SMILES | C diff growth
COc1cccc(-c2ccc(C3[C@@H]4CN(S(=O)(=O)c5ccccc5)C[C@H]3N4)cc2)c1 (stereo partly specified) | 59.6
Cc1ccccc1-c1ccc(C2[C@H]3CNC[C@@H]2N3C(=O)Nc2ccc(F)cc2)cc1 (stereo partly specified) | 59.5
COCC(=O)Nc1ccc2c(c1)OC[C@@H](C)N(Cc1cccnc1)C[C@H](C)[C@H](OC)CN(C)C2=O | -1.4
O=C(Nc1cccc(F)c1)N1CCCCN2[C@H](CO)[C@H](c3ccc(-c4ccncc4)cc3)[C@H]2C1 | -2.5
O=C(Nc1ccc(C(F)(F)F)cc1)N[C@H]1CC[C@@H](CCNC(=O)c2ccccc2F)O[C@@H]1CO | 0.6
CO[C@@H]1CN(C)C(=O)c2cc(NC(=O)Nc3ccccc3)ccc2OC[C@@H](C)NC[C@@H]1C | 0.1
COc1ccc2c3c([nH]c2c1)[C@@H](CO)N(Cc1ccccc1F)CC31CCN(C(=O)C2CCOCC2)CC1 | 3.0
COc1cccc(S(=O)(=O)N2C[C@@H]3N[C@H](C2)C3c2ccc(/C=C/c3ccccc3)cc2)c1 (stereo partly specified) | -94.4*!
CNC(=O)C[C@@H]1CC[C@@H]2[C@H](COC[C@@H](O)CN2C(=O)Nc2ccc(Cl)c(Cl)c2)O1 | -15.8
O=C(C[C@@H]1CC[C@@H]2[C@H](COC[C@H](O)CN2C(=O)Nc2ccc(Cl)c(Cl)c2)O1)NCc1ccc(F)cc1 | -96.0*
CO[C@H]1CN(C)C(=O)c2cc(NC(=O)Nc3ccc(Cl)c(Cl)c3)ccc2OC[C@H](C)NC[C@@H]1C | -96.7*
CCCN(C)C[C@H]1OCCCC[C@H](C)Oc2ccc(NC(=O)Nc3ccc(C(F)(F)F)cc3)cc2C(=O)N([C@@H](C)CO)C[C@H]1C | -31.4
Fc1cccc(-c2ccc(C3[C@@H]4CN(Cc5ccccc5F)C[C@H]3N4)cc2)c1 (stereo partly specified) | -101.0*
CCC(=O)N1CC2(C1)[C@@H](c1ccc(-c3ccc(C)cc3)cc1)[C@@H](CO)N2S(C)(=O)=O | -13.0
N#Cc1cccc(-c2ccc(C3[C@@H]4CN(Cc5ccccc5)C[C@H]3N4)cc2)c1 (stereo partly specified) | 34.1
CCC(=O)N1CC(=O)N2[C@H](C1)[C@@H](c1ccc(C#Cc3cccc(OC)c3)cc1)[C@@H]2CO | -9.6
O=C(Cc1ccncc1)N1C[C@@H]2N[C@H](C1)C2c1ccc(-c2cccc(F)c2)cc1 (stereo partly specified) | 9.8
O=C(Nc1ccc(Cl)cc1)N1[C@@H]2CNC[C@H]1C2c1ccc(/C=C/c2ccccc2)cc1 (stereo partly specified) | -97.6*
CNC(=O)C[C@H]1CC[C@H]2[C@@H](COC[C@@H](O)CN2C(=O)Nc2ccc(Cl)c(Cl)c2)O1 | -11.9
COc1cccc(NC(=O)N2C[C@H](O)COC[C@@H]3O[C@@H](CC(=O)NCc4ccccc4F)CC[C@H]32)c1 | -2.4
C/C=C/c1ccc(C2[C@H]3CNC[C@@H]2N3C(=O)Nc2cccc(Cl)c2)cc1 (stereo partly specified) | 45.6
O=C(Nc1ccc(C(F)(F)F)cc1)N1[C@@H]2CNC[C@H]1C2c1ccc(/C=C/c2ccccc2)cc1 (stereo partly specified) | -102.6*!
Cc1ccc(-c2ccc(C3[C@H]4CNC[C@@H]3N4C(=O)Nc3ccc(F)cc3)cc2)cc1 (stereo partly specified) | -74.8
O=C(Nc1ccc(F)cc1)N1[C@@H]2CNC[C@H]1C2c1ccc(-c2ccccc2)cc1 (stereo partly specified) | 59.1
N#Cc1ccc(-c2ccc(C3[C@@H]4CN(Cc5ccccc5F)C[C@H]3N4)cc2)cc1 (stereo partly specified) | 43.6
CO[C@@H]1CN(C)C(=O)c2cc(NC(=O)Nc3ccc(Cl)cc3)ccc2OC[C@@H](C)NC[C@@H]1C | -2.1
CC(=O)N[C@H]1CC[C@@H](CCNC(=O)Nc2ccc(C(F)(F)F)cc2)O[C@H]1CO | -10.8
CNC(=O)C[C@@H]1CC[C@H]2[C@@H](COC[C@@H](O)CN2C(=O)Nc2ccc(Cl)c(Cl)c2)O1 | -11.8
O=C(C1=C[C@H](c2csc3ccccc23)C[C@H](OCCCCO)O1)N1CCCCCCC1 | 3.1
CCCN(C)C[C@H]1Oc2ncc(C#CC3CC3)cc2C(=O)N([C@@H](C)CO)C[C@@H]1C | 1.3
